Experimental data published in PubChem BioAssay AID651650 (Sanford-Burnham Center for Chemical Genomics, 2012).

Target: Neuropilin-1 (Homo sapiens) (UniProt O14786)
Experiment: NRP-1 b1b2 CendR peptide binding inhibitors, dose response, biochemical, FP and AlphaScreen panel (AID 651650)
Details: NRP-1 b1b2 / RPARPAR peptide binding, FP or AlphaScreen; run 1, at 100 µM (top of the series)

Sequence of Neuropilin-1 (Homo sapiens) (O14786 whole entry, looked up): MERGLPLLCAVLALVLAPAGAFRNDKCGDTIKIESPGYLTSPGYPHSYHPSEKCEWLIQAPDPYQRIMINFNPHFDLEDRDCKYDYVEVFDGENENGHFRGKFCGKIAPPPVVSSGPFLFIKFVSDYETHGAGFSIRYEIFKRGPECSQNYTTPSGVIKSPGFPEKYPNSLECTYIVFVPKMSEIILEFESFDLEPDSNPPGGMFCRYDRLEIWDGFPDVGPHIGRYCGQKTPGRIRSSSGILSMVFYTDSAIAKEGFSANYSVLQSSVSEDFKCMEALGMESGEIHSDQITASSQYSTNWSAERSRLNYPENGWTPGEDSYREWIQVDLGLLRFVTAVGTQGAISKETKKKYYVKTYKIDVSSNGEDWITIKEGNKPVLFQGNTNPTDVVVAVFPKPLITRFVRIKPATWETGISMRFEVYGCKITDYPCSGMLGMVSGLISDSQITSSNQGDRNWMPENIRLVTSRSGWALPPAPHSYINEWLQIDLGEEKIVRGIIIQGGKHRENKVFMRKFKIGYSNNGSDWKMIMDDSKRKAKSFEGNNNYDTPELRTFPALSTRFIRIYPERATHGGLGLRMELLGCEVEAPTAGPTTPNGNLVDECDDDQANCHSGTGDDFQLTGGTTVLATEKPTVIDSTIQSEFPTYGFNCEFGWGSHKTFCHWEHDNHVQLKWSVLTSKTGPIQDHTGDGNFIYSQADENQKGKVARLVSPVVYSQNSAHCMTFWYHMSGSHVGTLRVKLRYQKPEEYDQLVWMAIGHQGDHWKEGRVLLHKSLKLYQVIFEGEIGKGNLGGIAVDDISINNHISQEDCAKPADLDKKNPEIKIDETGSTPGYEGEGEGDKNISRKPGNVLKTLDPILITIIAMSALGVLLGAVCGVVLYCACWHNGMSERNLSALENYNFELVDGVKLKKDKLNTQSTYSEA

SMILES	inhibition [%]
Cc1ccc(NC(=S)Nc2cccc3ccccc23)cc1	13.4
O=C(Nc1cccc(S(=O)(=O)N2CCCCC2)c1)c1ccc([N+](=O)[O-])o1	52.5
CCOc1ccc(S(=O)(=O)NNC(=O)c2cc3ccccc3o2)cc1	1.91
COc1ccc(-c2[nH]ncc2CN(C)CCc2c(C)n[nH]c2C)c(F)c1	-14.2
O=C(CCC(=O)Nc1ccccc1Cl)NN=C1CCCC1	67.6
Clc1nc(-c2ccccn2)nc2scc(-c3ccccc3)c12	7.99
O=C(CCn1c(=O)c2cccn2c2cccnc21)NCc1cccc(Cl)c1	5.81
CCCN(C(=O)Cn1c(C(F)(F)F)nc2ccccc21)C1CCS(=O)(=O)C1 (stereo not given)	60.7
O=C(NCCOC(=O)c1ccccc1)c1ccccc1	72.3
COc1cc2c(cc1OC)C(Nc1ccc(S(N)(=O)=O)cc1)=NC(C)(C)C2	71.9
CCOC(=O)c1ccc2[nH]c(C)c(C)c2c1	-0.673
COc1ccc(CN2C(=O)c3ccccc3C2=O)cc1C(=O)Nc1ccccc1N1CCOCC1	30
COC(=O)C1=C(C)NC(C)=C(C(=O)OC)C1C(=O)OC(C)C(=O)c1ccccc1 (stereo not given)	12.9
Cc1ccc2cc(CN(c3ccccc3C)S(=O)(=O)c3ccccc3)c(=O)[nH]c2c1	41.9
Cc1ccccc1OCC1Cc2c(nc(N)c(C#N)c2N)O1 (stereo not given)	-18.4
CCOc1ccccc1N1CCN(C(=O)c2ccncc2)CC1	-22.8
CCc1ccc(NS(=O)(=O)c2c(C(=O)N3CCCCCC3)c(C)n(C)c2C)cc1	31.1
C=CCOc1c(CNc2ncn[nH]2)cccc1OCC	33.2
COc1ccc(CCN=C2SCC(=O)N2Cc2ccccc2)cc1OC	28.8
CC(=O)NC(c1cccc(F)c1)c1nc(-c2cccc(C(F)(F)F)c2)cs1 (stereo not given)	9.72
